The list is not random: actives were taken first. Their share in the collection is about 3%.
BCR signal inh: blocks chronic active B-cell receptor signaling; ABC-DLBCL IkBa-CBG/CBR reporter, luminescence ratio, 4 h; Potency, µM (doses to about 46.1 µM), for inactives: at the highest dose activity change, negative = inhibition, hits mostly inhibitors; 340,000 compounds, 0.05% hits; AID 493014; active means well fitted inhibition curve with a large enough effect in the signal ratio, with a control signal flat, not every such curve was filed as active; inconclusive means small, poorly fitted or top-dose-only effect, or effect the other way, or a change in a side signal; the % refers to the signal ratio;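 further: potency means the concentration at half of the fitted maximal effect; plate controls were basal doxycycline-induced cells for no effect and cells given 10 µM MG132 for full effect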
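Doxycycline induced both beetle luciferases in TMD8 lymphoma cells; IKK-driven degradation limits the IkappaBalpha-fused green signal, while red luminescence normalises for cell number and nonspecific effects. Compounds tested up to 46 uM, 4 hrs.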
KCNH2 WT inh: KCNH2 (human, wildtype) channel inhibition. U2OS, BacMam KCNH2, thallium flux FluxOr; stronger effect = lower value. activity change, % at 1.84 µM. 340,000 compounds, 0.37% hits;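 active means maximum activity change below -70%; inconclusive means maximum activity change between -70% and -50%; inactive means maximum activity change above -50%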; further: on the % scale 0 is the no-effect control and ±100 the full control effect
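U2OS cells transduced with wild-type KCNH2 virus are loaded with FluxOr dye for 45 min, and thallium flux is measured in kinetic reads before and after stimulation buffer. Rate constants are normalized to DMSO controls.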
KCNH2 3.1 inh: inhibitors of human KCNH2 3.1 potassium channel isoform | 340,000 compounds, 0.95% hits | AID 720553 | U2OS KCNH2 3.1, thallium flux FluxOr; stronger effect = lower value | activity change, % (tested at about 1.8 µM);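 active means maximum activity change below -70%; inconclusive means maximum activity change from -70% to -50%; inactive means maximum activity change above -50%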;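 further: thallium influx rate constant from kinetic fluorescence after stimulation buffer; on the % scale 0 is the no-effect control and ±100 the full control effect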
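Measured as rate of thallium-driven FluxOr signal in transduced U2OS cells carrying the 3.1 channel, read kinetically for 2 min upon stimulation; values are rate constants scaled to DMSO control wells.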
ClpP mod: qHTS Assay for Activators of ClpP; ATP-dependent Clp protease proteolytic subunit (Bacillus subtilis (strain 168)), P80244; purified B. subtilis ClpP, FRET peptide cleavage, 20 min; Potency, µM (series often up to 57.5 µM), for inactives: top-dose activity change, negative = active; 340,000 compounds, 1.9% hits; active means well fitted falling curve with a large enough effect; inconclusive means small, poorly fitted or top-dose-only effect; inactive means no such curve, though single readings can be large or run the other way; further: potency means the concentration at half of the fitted maximal effect; the source files actives as falling curves though it sought activators and does not explain the sign; nearly all actives have a fitted effect of over 65% in size
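Buffer: 100 mM Tris/HCl pH8, 100 mM KCl, 0.05% low protease BSA, 2.5% glycerol, 0.01% Tween-20. ClpP 10 microg/mL final; 20 min RT; delta FRET normalized to ADEP and DMSO controls.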
ALOX12 inh: inhibitors of human 12S-lipoxygenase ALOX12. P18054. purified 12hLO, xylenol orange hydroperoxide absorbance. Potency, µM (titrated, usually from 108 µM), without a hit: top-dose activity change, negative = inhibition, usual class: inhibitors. 580,000 compounds, 1.1% hits. AID 1671190; further: potency means the concentration at half of the fitted maximal effect; on the % scale 0 is the no-effect control and ±100 the full control effect
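Hydroperoxide product was detected by ferrous iron/xylenol orange as the 573 to 405 nm absorbance ratio. Arachidonic acid at 40 uM (final) was turned over for 30 min at room temperature by 150 nM human 12hLO, pH 7.0 Hepes buffer, after 15 min compound preincubation.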
LDHA inh: LDHA (human) enzyme inhibition; purified LDHA, NADH/diaphorase-resazurin fluorescence; stronger effect = lower value; activity change, % (values are at about 110 or 230 µM); 480,000 compounds, 0.15% hits; in the data active means activity change below about -30%; inconclusive means mostly about -25% to -30%;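 further: plate controls were DMSO wells for no effect and wells without enzyme for full effect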
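Human LDH5 at 2 nM final in Tris HCl pH 7.4 with 0.06 mM NADH and 0.2 mM pyruvate, reacted 5 minutes at room temperature. Remaining NADH coupled via diaphorase/resazurin; resorufin fluorescence read at 0 and 20 minutes, normalized to enzyme-free and DMSO wells.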
ClpP validation: validation of B. subtilis ClpP protease hits (inhibitors) | shares compounds with ClpP mod | purified B. subtilis ClpP, FRET-FV substrate cleavage, 20 min | Potency, µM (series often up to 57.5 µM), for inactives: top-dose activity change, negative = inhibition, hits mostly inhibitors | 470 compounds, 40% hits | AID 743245; further: potency means the concentration at half of the fitted maximal effect; on the % scale 0 is the no-effect control and ±100 the full control effect; nearly all actives have a fitted effect of over 70% in size
* hit, by the source's call. Unless noted, the call rests on the fitted dose curve; in most records, active means well fitted curve in the direction sought with a large enough effect; inconclusive means small, poorly fitted or top-dose-only effect, or another doubt; inactive means no such curve, though single readings can be large; an effect the other way counts as inactive or inconclusive.

`CCc1ccc(NC(=O)c2c(Cl)nc(C)c(Cl)c2C)cc1` gave BCR signal inh 8%, KCNH2 WT inh 9, KCNH2 3.1 inh -1, ClpP mod 43%, ALOX12 inh 9%, LDHA inh -5 and ClpP validation 0%.
`Cc1ccccc1C(=O)Nc1cccc(-c2nnc(SCC(=O)N3CCc4ccccc43)n2C)c1` gave ALOX12 inh inconclusive and LDHA inh 11.
Screening CCCCNC(=O)c1cc2cc(OCC)ccc2n1C returned ALOX12 inh -4% and LDHA inh 0.
Cc1ncsc1CN1CC(Oc2cccc(C(=O)NCC3CC3)c2)C1 was read as ALOX12 inh 37%.
For CN(C)CCOC1c2ccccc2CCc2ccc3ccccc3c21 (stereo not drawn) the results were KCNH2 WT inh 2, KCNH2 3.1 inh -4, ClpP mod 45%, ALOX12 inh -115%, LDHA inh -15 and ClpP validation 0%.
Screening Cc1ccc(S(=O)(=O)/N=C2/NC(=O)/C(=C\c3cc(Br)cc(Br)c3O)S2)cc1 returned BCR signal inh inconclusive, KCNH2 WT inh -3, KCNH2 3.1 inh 23, ClpP mod 2% and LDHA inh -12.
`Cc1c(C(=O)N2CCN(c3ncccn3)CC2)oc2c(Cl)cccc12` gave BCR signal inh 0%, KCNH2 WT inh 1, KCNH2 3.1 inh 11, ClpP mod 3.2µM*, ALOX12 inh inconclusive, LDHA inh -3 and ClpP validation -2%.
COc1cc(NC(=O)CCS(=O)(=O)c2nc(-c3cccs3)cc(C(F)(F)F)n2)cc(OC)c1OC was read as BCR signal inh inconclusive, ClpP mod 44%, ALOX12 inh -10%, LDHA inh 3 and ClpP validation 23%.
`NC(=O)c1ccc(NC(=O)c2cc(-c3cccs3)nc3ccccc23)cc1` gave ALOX12 inh inconclusive and LDHA inh -14.
CC(C)n1cc2c(C(F)(F)F)cc(=O)n(CCC(=O)O)c2n1 was read as ALOX12 inh -28% and LDHA inh 5.
Fc1ccc(-c2nnc(COc3cccc(Cl)c3)o2)cc1 was read as ALOX12 inh inconclusive and LDHA inh 3.
Screening CCC1(c2ccc(Cl)cc2)NC(=S)N(c2ccc(C)c(C)c2)N1 (stereo not drawn) returned BCR signal inh inconclusive, KCNH2 WT inh -5, KCNH2 3.1 inh 43, ClpP mod 2%, ALOX12 inh inconclusive and LDHA inh -2.
For O=C(Nc1ccc2ccccc2c1)C(c1ccccc1F)n1c(=O)c(-c2cc3ccccc3[nH]2)nc2ccccc21 (stereo not drawn) the results were ClpP mod 54%, ALOX12 inh -30%, LDHA inh -3 and ClpP validation 6%.
`O=C(Nc1ccc(-c2cn3ccccc3n2)cc1)c1ccc(Cl)cc1` gave BCR signal inh 13%, KCNH2 WT inh 19, KCNH2 3.1 inh -43, ClpP mod 76%, ALOX12 inh 3%, LDHA inh -13 and ClpP validation -14%.
Screening O=S(=O)(c1ccc(-c2csc(Nc3ccc(Br)cc3)n2)cc1)N1CCCC1 returned BCR signal inh 4%, KCNH2 WT inh -1, KCNH2 3.1 inh -12, ClpP mod 3.2µM*, ALOX12 inh 0%, LDHA inh 1 and ClpP validation 27µM*.
Screening O=C(NCCCOCC1CC1)c1cc(=O)[nH]c2ccccc12 returned ALOX12 inh inconclusive and LDHA inh -15.
For COc1cc2cc(CN(Cc3cccs3)C(=S)Nc3ccc(C)cc3)c(=O)[nH]c2cc1OC the results were BCR signal inh 9%, KCNH2 WT inh 18, KCNH2 3.1 inh -13, ClpP mod inconclusive, ALOX12 inh inconclusive and LDHA inh -2.
CC(OC(=O)c1nn(C(C)C)c(=O)c2ccccc12)C(=O)Nc1ncc(Cl)cc1Cl (stereo not drawn) was read as BCR signal inh -12%, KCNH2 WT inh 5, KCNH2 3.1 inh 3, ClpP mod 42%, ALOX12 inh -15%, LDHA inh -3 and ClpP validation -5%.
For COc1ccc(C(=O)n2cc(C(=O)c3cc(C)ccc3O)cn2)cc1OC the results were BCR signal inh -7%, KCNH2 WT inh 6, KCNH2 3.1 inh -1, ClpP mod 96%, ALOX12 inh -19%, LDHA inh -3 and ClpP validation 6%.
`COc1ccccc1N(CC(=O)Nc1ccc2c(c1)OCCO2)S(=O)(=O)c1ccc(C)cc1` gave BCR signal inh inconclusive, KCNH2 WT inh 3, KCNH2 3.1 inh -27, ClpP mod 5µM*, ALOX12 inh 11%, LDHA inh -2 and ClpP validation 0%.
CCOC(=O)c1oc2ccccc2c1NC(=O)CN1CCN(C)CC1 was read as BCR signal inh 0%, KCNH2 WT inh 8, KCNH2 3.1 inh 2, ClpP mod -24%, ALOX12 inh 2% and LDHA inh -7.
`N#Cc1c(N)n[nH]c1CCCNc1nc(-c2cccnc2)nc2ccccc12` gave ALOX12 inh 2% and LDHA inh -9.
CC(C)CCNC(=S)NCc1ccco1 was read as ALOX12 inh 32µM* and LDHA inh 6.
`O=C(Nc1ccccc1)c1cccc(C(=O)Nc2ccccc2)n1` gave BCR signal inh inconclusive, KCNH2 WT inh -5, KCNH2 3.1 inh -19, ClpP mod 68%, ALOX12 inh 426%, LDHA inh -5 and ClpP validation 24µM*.
`CC(C)c1ccc(C(=O)O)cc1` gave ALOX12 inh inconclusive and LDHA inh 0.
For COc1ccc(NC(=O)c2oc3ccccc3c2NC(=O)c2ccco2)c(OC)c1 the results were BCR signal inh 0%, KCNH2 WT inh -6, KCNH2 3.1 inh 16, ClpP mod 357%, ALOX12 inh -25%, LDHA inh -2 and ClpP validation inconclusive.

From PubChem BioAssay
